Measurements from PubChem BioAssay AID539 (SRMLSC, 2006).
Screen size: about 65,000 compounds; about 320 (0.49%) were called active.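 Rule for the calls: active = top-ranked compounds by inhibition in the single 10 µM screen, taking a fixed number of the strongest; inactive = the rest, inconclusive results apart.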 The full list was thinned out, with actives kept by preference.

Test system: phosphomevalonate kinase (Streptococcus pneumoniae D39)
Assay: S. pneumoniae PMK inhibitors, primary screen, biochemical, mevalonate pathway, pilot trial included (AID 539);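 note: 0% = full reaction with DMSO carrier and 100% = background rate without enzyme reaction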
Conditions: purified PMK, PK/LDH-coupled NADH absorbance 340 nm, at 10 µM, stronger effect = higher value
[1] = measured here: pilot screen replicates

Row | SMILES | inhibition | inhibition [1]
1 | CC1(C)CC(=O)C=C(NC2CC(C)(C)NC(C)(C)C2)C1 | 8% (inactive) | 
2 | COc1ccc(-n2c(SCC(=O)OC(C)C)nnc2-c2ccccn2)cc1 | 8% (inactive) | 
3 | O=C1CSC(=O)N1CCOCCN1C(=O)CSC1=O | 8% (inactive) | 
4 | CCN1CCN(c2c(Cl)cccc2NC(=O)c2ccc(Br)o2)CC1 | 8% (inactive) | 
5 | Cc1cccc(NC(=O)c2ccc3ccccc3n2)n1 | 0% (inactive) | 0.5%
6 | Fc1ccc2nc(Nc3nc4c(s3)CCCC4)sc2c1 | 8% (inactive) | 
7 | COc1cc(OC)cc(C(=O)Nc2ncc3c(n2)CC(C)(C)CC3=O)c1 | 11% (inactive) | 
8 | COC(=O)[C@H](Cc1ccccc1)NC(=O)Nc1ccc(S(N)(=O)=O)cc1 | 10% (inactive) | 
9 | O=C(Nc1cccc2c1CCCC2)C1CCN(C(=O)NC2CCCCC2)CC1 | 13% (inactive) | 
10 | CCC(C)n1[nH]c(=O)cc1N (configuration not stated) | 5% (inactive) | 
11 | CCOC(=O)c1[nH]c2ccc(OC)cc2c1NC(=O)CCN1CCN(Cc2ccccc2)CC1 | 6% (inactive) | 
12 | CCOC(=O)N1CCN(Cc2nc3c(c(=O)n(C)c(=O)n3C)n2Cc2ccccc2)CC1 | 2% (inactive) | 1%
13 | CCCCCOC(=O)C1=C(C)Nc2nnnn2C1c1ccc(OC)c(OC)c1OC (configuration not stated) | 11% (inactive) | 
14 | CCOC(=O)C1CCN(C(=O)C2CCN(S(=O)(=O)N3CCCC3)CC2)CC1 | 30% (active) | 
15 | CCC(=O)c1ccc(OCC(O)CN2CCN(c3cccc(C(F)(F)F)c3)CC2)cc1 (configuration not stated) | 0% (inactive) | 
16 | CCC1CCCCN1CCCNC(=O)Cn1nc(-c2ccccc2)ccc1=O (configuration not stated) | 26% (active) | 
17 | Cn1c(=O)oc2cc(S(=O)(=O)N3CCC(C(=O)Nc4ccc(OC(F)(F)F)cc4)CC3)ccc21 | 14% (inactive) | 2%
18 | CC(=O)N1CCN(C(=O)Nc2cccc(C(F)(F)F)c2)CC1 | 17% (inactive) | 
19 | O=C(CSc1nnnn1-c1ccc2c(c1)CCC2)Nc1ccc2c(c1)OCCO2 | 0% (inactive) | 
20 | COc1ccc(S(=O)(=O)N2CCC(C(=O)N3CCOCC3)CC2)cc1OC | 8% (inactive) | 
21 | COc1ccccc1NC(=O)C1=C(C)NC2=C(C(=O)CCC2)C1c1ccc(C)o1 (configuration not stated) | 26% (active) | 
22 | COCCN(CC(=O)Nc1ccccc1C)S(=O)(=O)c1ccc(S(=O)(=O)N2CCCC2)cc1 | 10% (inactive) | 2.5%
23 | CC(C)N(C(=O)Cn1c(SCC(=O)N2CCN(c3ccccc3)CC2)nc2ccccc21)C(C)C | 4% (inactive) | 
24 | CCOC(=O)N1CCN(S(=O)(=O)c2cc3c(cc2C)NC(=O)CO3)CC1 | 14% (inactive) | 
25 | COc1ccc(N(CC(=O)NC2CCCCCCC2)S(=O)(=O)c2c(C)nn(C)c2C)cc1 | 10% (inactive) | 
26 | CCOC(=O)C1CCN(C(=O)C2CCN(S(=O)(=O)CC)CC2)CC1 | 2% (inactive) | 
27 | CC1CCCCC1NC(=O)CCS(=O)(=O)c1cccc2nonc12 (configuration not stated) | 0% (inactive) | 
28 | O=C(COc1ccc2c3c(c(=O)oc2c1)CCC3)NC1CCCCC1 | 15% (inactive) | 
